Reference: PubChem BioAssay (NCATS)
Records with an inconclusive call do not appear. Active and inactive are the calls of the source. The call rests on the fitted dose curve; in most records, active means well fitted curve in the direction sought with a large enough effect; inconclusive means small, poorly fitted or top-dose-only effect, or another doubt; inactive means no such curve, though single readings can be large; an effect the other way counts as inactive or inconclusive.

How the values were obtained:
[1] = qHTS of pediatric cancer cell lines to identify multiple opportunities for drug repurposing: Primary screen for SJ-GBM2 cells (AID 1347091);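 further: plate controls were DMSO neutral control for no effect and bortezomib for full effect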
How it was run: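 Cell viability, CellTiter-Glo luminescence; 500-1,000 cells/well, 8- or 11-point titration, 48 h compound exposure at 37 degrees C, 5% CO2. Controls: DMSO neutral, bortezomib 2.3 µM final as positive.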

[2] = qHTS of pediatric cancer cell lines to identify multiple opportunities for drug repurposing: Primary screen for A673 cells (AID 1347092); further: on the % scale 0 is the no-effect control and ±100 the full control effect; nearly all actives have a fitted effect of over 45% in size
How it was run: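 48 h compound exposure, A673, 500-1,000 cells/well, 37 degrees C/5% CO2. MIPE: 11-point, 0.78 nM-46 µM; NPC: 8-point, 0.59 nM-46 µM (final). Readout CellTiter-Glo luminescence after 15 min RT.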

[3] = qHTS of pediatric cancer cell lines to identify multiple opportunities for drug repurposing: Primary screen for SK-N-MC cells (AID 1347093);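 further: series mostly up to about 46 µM; plate controls were DMSO neutral control for no effect and bortezomib for full effect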
How it was run: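 Metabolically active cells were quantified by ATP-dependent luminescence (CellTiter-Glo, 15 min at room temperature) following 48 h treatment. Cells had been plated at 500-1,000 per well and settled for 5 h beforehand.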

[4] = qHTS of pediatric cancer cell lines to identify multiple opportunities for drug repurposing: Primary screen for BT-37 cells (AID 1347094);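 further: series mostly up to about 57 µM; plate controls were DMSO for no effect and bortezomib for full effect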
How it was run: (§1)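 Cells seeded at 500-1,000 cells/well in growth media, rested 5 hours at 37 degrees C, 5% CO2, then dosed; MIPE compounds at 11-point (from 0.78 nM) and NPC at 8-point (from 0.59 nM) final concentrations. Viability by CellTiter-Glo luminescence after 48 hours.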

[5] = qHTS of pediatric cancer cell lines to identify multiple opportunities for drug repurposing: Primary screen for NB-EBc1 cells (AID 1347095);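 further: plate controls were DMSO neutral control for no effect and bortezomib for full effect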
How it was run: as §1

[6] = qHTS of pediatric cancer cell lines to identify multiple opportunities for drug repurposing: Primary screen for U-2 OS cells (AID 1347096);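 further: plate controls were DMSO wells for no effect and bortezomib positive control wells for full effect; nearly all actives have a fitted effect of over 50% in size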
How it was run: (§2)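 Cells (500-1,000/well) rested 5 h, then received compounds for 48 h; metabolically active cells were measured by CellTiter-Glo luminescence. Final concentrations spanned up to 46 µM (MIPE, 11-point) or 0.59 nM-46 µM (NPC, 8-point) in primary screens, 11-point in follow-ups.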

[7] = qHTS of pediatric cancer cell lines to identify multiple opportunities for drug repurposing: Primary screen for Saos-2 cells (AID 1347097); further: on the % scale 0 is the no-effect control and ±100 the full control effect; nearly all actives have a fitted effect of over 40% in size
How it was run: as §1

[8] = qHTS of pediatric cancer cell lines to identify multiple opportunities for drug repurposing: Primary screen for SK-N-SH cells (AID 1347098); further: on the % scale 0 is the no-effect control and ±100 the full control effect; nearly all actives have a fitted effect of over 65% in size
How it was run: as §2

[9] = qHTS of pediatric cancer cell lines to identify multiple opportunities for drug repurposing: Primary screen for LAN-5 cells (AID 1347100);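 further: plate controls were DMSO neutral control for no effect and bortezomib positive control for full effect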
How it was run: as §2

[10] = qHTS of pediatric cancer cell lines to identify multiple opportunities for drug repurposing: Primary screen for NB1643 cells (AID 1347099);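 further: plate controls were DMSO neutral control for no effect and bortezomib positive control for full effect; nearly all actives have a fitted effect of over 50% in size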
How it was run: as §1

O=C1CC2(CCCC2)CC(=O)N1CCCCN1CCN(c2ncccn2)CC1
inactive: Potency [1] | Potency [2] | Potency [3] | Potency [4] | Potency [5] | Potency [6] | Potency [7] | Potency [8] | Potency [9]

CC1=NS(=O)(=O)c2cc(Cl)ccc2N1
inactive: Potency [1] | Potency [2] | Potency [3] | Potency [4] | Potency [5] | Potency [6] | Potency [7] | Potency [8] | Potency [10] | Potency [9]

CCO/C([O-])=N/c1c[n+](N2CCOCC2)no1
inactive: Potency [1] | Potency [2] | Potency [3] | Potency [4] | Potency [5] | Potency [6] | Potency [7] | Potency [10] | Potency [9]

CCc1c(C)[nH]c2c1C(=O)C(CN1CCOCC1)CC2 (stereo not drawn)
inactive: Potency [1] | Potency [2] | Potency [3] | Potency [4] | Potency [5] | Potency [6] | Potency [7] | Potency [8] | Potency [10] | Potency [9]

NCCCNCCSP(=O)(O)O
inactive: activity change, negative = cytotoxic [1] 14.1% [at 9.22 µM] | activity change, negative = cytotoxic [2] 5.74% [at 9.22 µM] | activity change, negative = cytotoxic [3] -14.6% [at 9.22 µM] | activity change, negative = cytotoxic [4] 7.29% [at 11.5 µM] | activity change, negative = cytotoxic [5] 10.2% [at 9.22 µM] | activity change, negative = cytotoxic [6] 2.93% [at 9.22 µM] | activity change, negative = cytotoxic [7] -20.9% [at 9.22 µM] | activity change, negative = cytotoxic [8] -0.785% [at 11.4 µM] | activity change, negative = cytotoxic [10] 7.51% [at 9.22 µM] | activity change, negative = cytotoxic [9] 27.4% [at 9.22 µM]

CC(=O)[C@@]1(O)CC[C@H]2[C@@H]3CCC4=CC(=O)CC[C@]4(C)[C@H]3CC[C@@]21C
inactive: Potency [1] | Potency [2] | Potency [3] | Potency [4] | Potency [5] | Potency [6] | Potency [7] | Potency [8] | Potency [9]

O=c1[nH]c(=O)n([C@H]2C[C@H](O)[C@@H](CO)O2)cc1Br
inactive: Potency [1] | Potency [2] | Potency [3] | Potency [4] | Potency [5] | Potency [6] | Potency [7] | Potency [10] | Potency [9]

C[C@]12C=CC(=O)C=C1CC[C@H]1[C@@H]3C[C@@H](O)[C@](O)(C(=O)CO)[C@@]3(C)C[C@H](O)[C@@]12F
inactive: Potency [1] | Potency [2] | Potency [3] | Potency [4] | Potency [5] | Potency [6] | Potency [7] | Potency [8] | Potency [10] | Potency [9]

NC(=Nc1ccccc1)Nc1ccccc1
inactive: Potency [1] | Potency [2] | Potency [3] | Potency [4] | Potency [5] | Potency [6] | Potency [7] | Potency [8] | Potency [10] | Potency [9]

NC(=O)N1c2ccccc2C=Cc2ccccc21
inactive: Potency [1] | Potency [2] | Potency [3] | Potency [4] | Potency [5] | Potency [6] | Potency [7] | Potency [8] | Potency [9]

CCn1cc(C(=O)O)c(=O)c2cc3c(cc21)OCO3
inactive: Potency [1] | Potency [2] | Potency [3] | Potency [4] | Potency [5] | Potency [6] | Potency [7] | Potency [8] | Potency [10] | Potency [9]

C[C@H](CS)C(=O)N1CCC[C@H]1C(=O)O
inactive: Potency [1] | Potency [2] | Potency [3] | Potency [4] | Potency [5] | Potency [6] | Potency [7] | Potency [8] | Potency [10] | Potency [9]

CCN1CCC[C@H]1CNC(=O)c1c(O)c(Cl)cc(Cl)c1OC
inactive: Potency [1] | Potency [2] | Potency [3] | Potency [4] | Potency [5] | Potency [6] | Potency [7] | Potency [8] | Potency [10] | Potency [9]

CCN(CC)CCNC(=O)c1ccc(NC(C)=O)cc1
inactive: Potency [1] | Potency [2] | Potency [3] | Potency [4] | Potency [5] | Potency [6] | Potency [7] | Potency [8] | Potency [9]

CC(C)NNC(=O)c1ccncc1
inactive: Potency [1] | Potency [2] | Potency [3] | Potency [4] | Potency [5] | Potency [6] | Potency [7] | Potency [8] | Potency [10] | Potency [9]

CC(C(=O)O)c1ccc(CC2CCCC2=O)cc1 (stereo not drawn)
inactive: Potency [1] | Potency [2] | Potency [3] | Potency [4] | Potency [5] | Potency [6] | Potency [7] | Potency [8] | Potency [9]

CN(C)C(=O)Oc1cccc([N+](C)(C)C)c1
inactive: Potency [1] | Potency [2] | Potency [3] | Potency [4] | Potency [5] | Potency [6] | Potency [7] | Potency [10] | Potency [9]

NC(Cc1ccc(Cl)cc1)C(=O)O (stereo not drawn)
inactive: activity change, negative = cytotoxic [1] 16.4% [at 0.597 µM] | activity change, negative = cytotoxic [2] 16% [at 0.597 µM] | activity change, negative = cytotoxic [3] -1.75% [at 0.597 µM] | activity change, negative = cytotoxic [4] 9.97% [at 0.745 µM] | activity change, negative = cytotoxic [5] 23.4% [at 0.597 µM] | activity change, negative = cytotoxic [6] 18.1% [at 0.597 µM] | activity change, negative = cytotoxic [7] 1.27% [at 0.597 µM] | activity change, negative = cytotoxic [10] 9.7% [at 0.597 µM] | activity change, negative = cytotoxic [9] 0.0057% [at 0.597 µM]

Cc1ccc(/C(=C\CN2CCCC2)c2ccccn2)cc1
inactive: Potency [1] | Potency [2] | Potency [3] | Potency [4] | Potency [5] | Potency [6] | Potency [8] | Potency [9]

Cc1nnc(SCC2=C(C(=O)O)N3C(=O)[C@@H](NC(=O)Cn4cnnn4)[C@H]3SC2)s1
inactive: Potency [1] | Potency [2] | Potency [3] | Potency [4] | Potency [5] | Potency [6] | Potency [7] | Potency [10] | Potency [9]
